From ChEMBL document CHEMBL4513216, “Probing the Open Global Health Chemical Diversity Library for Multistage-Active Starting Points for Next-Generation Antimalarials” (ACS Infect Dis, 2020)
The whole screen tested about 69,000 compounds, of which about 8,600 (12%) showed an effect of 50% or more. This is one part of a sample in which strong results are shown more often than they occur.

System: Plasmodium berghei
Test: Screen against P. berghei liver stage (PbLuc), transformed with Luciferase, at 10uM
Format: functional, HepG2
Conditions: tested at 10 uM

Row | SMILES | INHIBITION
1 | O=C(NC1CCC1)C1=NOC2(CCN(Cc3ccccc3)C2)C1 (stereo not given) | 57.9%
2 | CN(C)c1ncnc2c1CCN(S(=O)(=O)c1cccc3nsnc13)C2 | 31.6%
3 | CNS(=O)(=O)CC(=O)N1CCCc2cc(C(C)C)ccc21 | 39.7%
4 | CCCc1ccc2oc(C(=O)N3CCC(O)CC3)c(C)c2c1 | 2.7%
5 | CC(C)n1cc(C(=O)NC2CCS(=O)(=O)C2)c2ccccc2c1=O (stereo not given) | 11.1%
6 | Cc1cccc(C(C)C)c1NC(=O)NCCN(C(C)C)C(C)C | 56%
7 | Cc1cccc2nc(CN3CCCC3Cn3cncn3)cn12 (stereo not given) | 5.03%
8 | O=C(NCC(F)F)c1ccc(S(=O)(=O)NCCc2cn[nH]c2)cc1 | 35.8%
9 | Cc1ccc(CN(C)C(=O)Cn2nc(-c3ccc(F)cc3)oc2=O)cc1 | 30.8%
10 | Cc1cnn(C2CN(CCOc3cccc(C#N)c3)C2)c1 | 69.9%
11 | COc1c(NS(=O)(=O)c2ccc(F)c(C)c2)c(C)nn1C | 29.6%
12 | COC1(CNC(=O)NCCc2ccccc2)CCSC1 (stereo not given) | 8.31%
13 | CC(C)n1ncc2cc(NC(=O)N3CCC(CO)CC3)cnc21 | 29.7%
14 | COCC(=O)N1CCc2ccc(=O)n(Cc3csc(C)n3)c2CC1 | 2.41%
15 | O=C(c1ccc(=O)[nH]n1)N1CCNCC1c1ccccc1 (stereo not given) | 8.12%
16 | COCCN1CCN(Cc2c(C)noc2C)Cc2cccnc21 | 36.9%
17 | Cc1csc(N2CCCN(C(=O)c3csc(C)n3)CC2)n1 | 37.9%
18 | Cc1noc(C2CCN(C(=O)c3ccc(N(C)C)nc3)CC2)n1 | 6.92%
19 | CC1CCCCN1C(=O)c1nc2c(n1C(C)C)CCN(C)C2 (stereo not given) | 58.5%
20 | COc1cccc(C(O)C(=O)N(C)CCc2ccccn2)c1 (stereo not given) | 47.7%
21 | O=C(NCC(F)F)c1ccc(S(=O)(=O)NCCc2ccncc2)cc1 | 52.2%
22 | COCCCNC(=O)Nc1c(C)cccc1C(C)C | -19.1%
23 | CC(c1ccccc1F)N(C(=O)CSCC(N)=O)C1CC1 (stereo not given) | 35.9%
24 | Cc1ccc(-n2nc(C)c3c2NC(=O)CC3c2cnc(N)s2)cc1 (stereo not given) | 62.6%

Row | SMILES | INHIBITION
25 | COc1ccc(CCNC(=O)CC(NC(N)=O)c2ccccc2)cc1 (stereo not given) | 29.1%
26 | CC(C)N1CCC(c2cnc(-c3cn[nH]c3)cn2)CC1 | 20.5535%
27 | CC(C)C1CCC(N2CCN(CCS(C)(=O)=O)CC2)CC1 (stereo not given) | 32.9%
28 | CNC(=O)C1(N2CCC[C@H]2C(=O)NC2CCCCC2)CCOCC1 | -1.36%
29 | Cn1ccc(C(=O)N2CCCC2c2cc[nH]n2)n1 (stereo not given) | 21.925%
30 | Cc1nc(N2CC[C@@H](c3ccc4ccccc4c3)[C@H](O)C2)no1 | 31.2%
31 | c1ccc(OCc2noc(CN3CCC(N4CCSCC4)CC3)n2)cc1 | 79.5%
32 | NC(=O)c1nc2c(s1)CCN(C(=O)Nc1ccccc1)CC2 | 40.5%
33 | Cc1cc(C)cc(OCCNC(=O)C(C)Sc2nncn2C)c1 (stereo not given) | 53.6%
34 | O=C(NCC1CC1)C1=NOC2(CCN(S(=O)(=O)c3ccc(F)cc3)C2)C1 (stereo not given) | -19.1%
35 | Cc1ccc(OCc2nc(CNCCn3cccn3)cs2)cc1 | -24.1%
36 | CN(Cc1ccc(Cl)s1)C(=O)Cn1nc(-c2ccc(F)cc2)oc1=O | 66.1%
37 | Cn1ccnc1CN1CCN(CCOc2ccccc2C#N)CC1 | 44.8%
38 | CN(Cc1coc(-c2ccccc2)n1)C1CCCN(c2cccnn2)C1 (stereo not given) | 24%
39 | Cc1nc(C(=O)N2CCN(c3ccc(Cl)c(Cl)c3)CC2)cs1 | 90.3%
40 | CCn1ncc(CN2CCc3c(nc(-c4cccnc4)[nH]c3=O)C2)c1C | 23.3%
41 | CCc1nncn1CCNC(=O)N1CCN(Cc2ccccc2)CC1 | 35.3%
42 | COc1ccc(CN2CCc3[nH]nc(C(=O)N(C)C)c3C2)cc1 | 21.1%
43 | COC(C)(C)CNC(=O)c1cn(-c2cccc(Cl)c2F)nn1 | 18.7%
44 | Cc1noc(C2CCN(C(=O)c3ccc(C(F)(F)F)nc3)CC2)n1 | -34.025%
45 | CCNc1ncc(C(=O)N2Cc3nc(C)[nH]c(=O)c3C2)cn1 | 6.94%
46 | CN(C)C(=O)c1cnn2c1OCCC2 | 60.6%
47 | COC[C@]1(O)CCN(c2cc(OC)ncn2)CC1(C)C | -31.7%
48 | CCn1cc(Cl)c(C(=O)NCCCN(C)C)n1 | 39.1%

Row | SMILES | INHIBITION
49 | Clc1ccc(-n2cnnc2CCCN2CCOCC2)cc1 | 15.6%
50 | Cc1cnn(CC(C)NCc2ccc(OCc3noc(C)n3)cc2)c1 (stereo not given) | -79.3%
51 | O[C@@H]1CN(c2noc(C3CC3)n2)CC[C@H]1c1ccc2ccccc2c1 | 51.2%
52 | Nc1cc(N2CCCC(Cc3ccc(F)cc3F)(C(=O)O)C2)ncn1 (stereo not given) | 34.4%
53 | CC(C)CN1CCCC(c2nc(O)c3cc(F)ccc3n2)C1 (stereo not given) | 20.1%
54 | CCc1nnc(CN(C)c2nccc(N3CCCC(O)C3)n2)o1 (stereo not given) | 42.1%
55 | NC(=O)N1CCCN(C2CCc3ccc(F)cc32)CC1 (stereo not given) | 84.2%
56 | N#CC1(c2ccccc2)CCN(C(=O)C2CCCN(CC(N)=O)C2)CC1 (stereo not given) | 61%
57 | Nc1ccnc(N2CCCC(CO)(Cc3cccc(Cl)c3)C2)n1 (stereo not given) | 44.9%
58 | CC1CCCCN1C(=O)CCn1cnc2sccc2c1=O (stereo not given) | 42.7%
59 | CN(C)C(=O)COC[C@]12COC[C@H]1CN(CCc1ccccc1)C2 | 24.3%
60 | CC(Cn1cccn1)NC(=O)NCCc1ccsc1 (stereo not given) | 21.5%
61 | O=C(NCCc1cc(N2CCOCC2)nc(N2CCCC2)n1)C1CC1 | 15.548%
62 | COCCC1(C(=O)O)CCCN(CCOCc2ccccc2)C1 (stereo not given) | 27.9%
63 | CC(C)CC(C)(CNC(=O)c1cnccn1)NC(=O)c1cnccn1 (stereo not given) | 25.4%
64 | c1csc(-c2noc(CNC3CCc4ncnn4C3)n2)c1 (stereo not given) | 0.65%
65 | CCc1cc(CN2C[C@@H]3CC[C@H]2CN(C2Cc4ccccc4C2)C3)on1 | 57.1%
66 | Cc1ccc(N2CCC3(CN(CCO)CCC3(F)F)C2)nn1 (stereo not given) | 39.5%
67 | CN1[C@H](CN2CCCC2)C[C@@H]2CN(C(=O)c3cnccn3)CC[C@@H]21 | 18.6%
68 | CCc1noc(CN2C[C@@H]3CC[C@H]2CN(C2Cc4ccccc4C2)C3)n1 | 12.8%
69 | Cc1ccc(CN2C[C@@H]3COC[C@H](NS(C)(=O)=O)[C@@H]3C2)s1 | -1.36%
70 | O=C(NCc1ccc(-n2cncn2)nc1)c1cc[nH]n1 | 17.9%
